Source: PubChem (National Center for Advancing Translational Sciences (NCATS))
The list is not random: actives were taken first. Their share in the collection is about 19%.
IL1B secr inh – inflammasome signaling inhibition, IL-1 beta readout | THP-1 LPS/ATP IL-1B secretion, AlphaLISA, 16 h; stronger effect = lower value | AID 743279 | activity change, % at 57.5 µM | actives 4.7% (n = 360,000); in the data active means activity change below about -50%; inconclusive means mostly about -30% to -49%
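Secreted IL-1B measured by AlphaLISA bead assay after 16 h compound exposure of THP-1 cells; compounds (final up to 57.5 uM) added 1 h before LPS (250 ng/mL) and ATP (1.25 mM) stimulation; lower signal means less secretion.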
HT1080-NT tox – kills 2HG-producing HT-1080-NT fibrosarcoma cells. Potency, µM (doses to about 46.1 µM), inactives show at the top dose activity, negative = less viability, actives largely listed as cytotoxic. AID 686970. HT-1080-NT fibrosarcoma viability, CellTiter-Glo ATP luminescence, 48 h. actives 1.6% (n = 360,000);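 further: NT is the 2HG producing partner of a matched IDH1 knockdown line; potency means the concentration at half of the fitted maximal effect; 0% = DMSO-treated cells and -100% = media-only wells without cells; nearly all actives have a fitted effect of over 55% in size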
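Compounds were tested in concentration-response format on HT-1080-NT cells for 48 hours at 37 degrees C. Cell viability came from CellTiter-Glo luminescence; curves were classified by r2, response magnitude and activity.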
ELG1 repair inh – ELG1-dependent DNA repair inhibition; Potency, µM (doses to about 46.1 µM), for the others: at the highest dose activity change, negative = inhibition, actives largely listed as inhibitors; HEK293T ELG1-luciferase reporter, luminescence, 16 h; DNA damage induced by 5-fluorouridine; actives 2.3% (n = 330,000); further: potency means the concentration at half of the fitted maximal effect; nearly all actives have a fitted effect of over 55% in size
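Overnight (16 hr) co-exposure of 2,000 cells/well to 5-fluorouridine and compound at 37 °C preceded detection. Luciferase was quantified via ONE-Glo luminescence; loss of signal denotes inhibition.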
DT40 TDP1 CPT – growth inhibition of DT40 Tdp1-/-;hTDP1 cells with camptothecin (screen for TDP1 inhibitors); chicken DT40 Tdp1-/-;hTDP1 cells + 20 nM CPT, ATP luminescence, 48 h; Potency, µM (highest dose often 46.2 µM), without a hit: at the highest dose activity change, negative = growth inhibition, hits mostly inhibitors; actives 12% (n = 420,000); AID 686979; further: potency means the concentration at half of the fitted maximal effect; nearly all actives have a fitted effect of over 55% in size
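Chicken DT40 Tdp1-/- cells stably complemented with human TDP1 were seeded at 400 cells/well in medium containing 20 nM camptothecin, exposed to pin-transferred compounds, and grown at 37 °C for at least 48 hr. Viability was read as ATP luminescence.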
HT1080 IDH1KD tx – toxicity to HT-1080 IDH1 knockdown cells (counter line); AID 686971; Potency, µM (highest dose often 46.1 µM), inactives show top-dose activity, negative = toxicity, most hits filed as cytotoxic; HT-1080 IDH1 knockdown viability, ATP luminescence, 48 h; actives 2% (n = 360,000);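 further: potency means the concentration at half of the fitted maximal effect; 0% = DMSO wells and -100% = cell-free medium wells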
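Using the IDH1-knockdown HT-1080 line run in the same batch and compound series as the NT line, viability after 48 h at 37 °C was determined by CellTiter-Glo luminescence and expressed as % activity.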
DT40 TDP1 no CPT – qHTS for Inhibitors of human tyrosyl-DNA phosphodiesterase 1 (TDP1): qHTS in cells in absence of CPT; actives 15% (n = 420,000); Potency, µM (top dose mostly 46.2 µM), without a hit: top-dose activity change, negative = growth inhibition, usual class: inhibitors; DT40 Tdp1-/- hTDP1 cells, no CPT, ATP luminescence, 48 h; further: potency means the concentration at half of the fitted maximal effect; nearly all actives have a fitted effect of over 55% in size
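Seeded 400 DT40-hTDP1 cells/well (vehicle DMSO, no 20 nM CPT); pinned compounds; ≥48 hr at 37 °C; CellTiter-Glo luminescence as viability measure.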
* hit, by the source's call; ! = not confirmed by another sample; [ ] = remark or other dose. Unless noted, the call rests on the fitted dose curve; in most records, active means well fitted curve in the direction sought with a large enough effect; inconclusive means small, poorly fitted or top-dose-only effect, or another doubt; inactive means no such curve, though single readings can be large; an effect the other way counts as inactive or inconclusive. Unless noted, on the % scale 0 is the no-effect control and ±100 the full control effect.

Screening CN1/C(=C/c2cccc[n+]2CCO)Sc2ccccc21 returned IL1B secr inh -1, HT1080-NT tox -2%, ELG1 repair inh -8%, DT40 TDP1 CPT inconclusive, HT1080 IDH1KD tx -4% and DT40 TDP1 no CPT inconclusive.
For Cc1ccc(SC[C@H](Cc2ccccc2)N2CC[C@@H](C)CCC2=O)cc1 the results were IL1B secr inh -16, HT1080-NT tox -20%, ELG1 repair inh -11%, DT40 TDP1 CPT 11µM*, HT1080 IDH1KD tx -15% and DT40 TDP1 no CPT 13µM*.
CCCCOCCCNC(=O)C[C@@H]1C[C@@]2(C(=O)OCC)CCCC=C2N(Cc2ccc3c(c2)OCO3)C1=O was read as IL1B secr inh 0, HT1080-NT tox -18%, DT40 TDP1 CPT 6.5µM*, HT1080 IDH1KD tx -25% and DT40 TDP1 no CPT inconclusive.
`Clc1cccc(-c2nc3c4ccccc4ccn3c2Cc2ccccc2)c1` gave IL1B secr inh 2, HT1080-NT tox -29%, DT40 TDP1 CPT inconclusive, HT1080 IDH1KD tx inconclusive and DT40 TDP1 no CPT inconclusive.
Screening CCCCn1nnnc1C(c1ccccc1)N1CCN(C)CC1 (configuration not stated) returned IL1B secr inh 4, HT1080-NT tox 21%, DT40 TDP1 CPT 2%, HT1080 IDH1KD tx 13% and DT40 TDP1 no CPT -14%.
For COc1ccc(C(=O)Nc2cc(-c3ccccc3)nn2-c2ccccc2F)cc1 the results were IL1B secr inh inconclusive, HT1080-NT tox -17%, ELG1 repair inh inconclusive, DT40 TDP1 CPT 23µM*, HT1080 IDH1KD tx -3% and DT40 TDP1 no CPT inconclusive.
CCOC(=O)N1CCC(NC(=O)c2cccc3c2C(=O)N(c2ccc(OC)cc2)C3)CC1 was read as IL1B secr inh 0, HT1080-NT tox -1%, ELG1 repair inh inconclusive, DT40 TDP1 CPT 15µM*, HT1080 IDH1KD tx -7% and DT40 TDP1 no CPT inconclusive.
`O=C(c1ccccc1)N1CCN(C(=O)N2CCOCC2)CC1` gave IL1B secr inh -6, HT1080-NT tox 0%, ELG1 repair inh 13%, DT40 TDP1 CPT 12%, HT1080 IDH1KD tx 2% and DT40 TDP1 no CPT 2%.
Screening COc1ccc(Nc2nc3c(S(=O)(=O)c4ccccc4)nnn3c3ccc(Cl)cc23)cc1OC returned DT40 TDP1 CPT 0% and DT40 TDP1 no CPT 0%.
For COCc1cc(C)nc2sc3c(=O)n(-c4cc(C)ccc4C)nnc3c12 the results were DT40 TDP1 CPT -6% and DT40 TDP1 no CPT -2%.
Screening CCC(Cn1nnc2ccccc2c1=O)NC(=O)Nc1cccc(C)c1C (configuration not stated) returned DT40 TDP1 CPT -19% and DT40 TDP1 no CPT 10%.
Cc1ccc(S(=O)(=O)N2C[C@H]3C(=O)C[C@@H](c4ccc(Cl)cc4)N(S(=O)(=O)c4ccc(C)cc4)[C@H]3C[C@H]2c2cccc3ccccc23)cc1 was read as IL1B secr inh 36, HT1080-NT tox inconclusive, DT40 TDP1 CPT -8%, HT1080 IDH1KD tx 27% and DT40 TDP1 no CPT -5%.
For Cc1nc(N/N=C/c2cccc([N+](=O)[O-])c2)cc(N2CCCCC2)n1 the results were IL1B secr inh 26, HT1080-NT tox -1%, DT40 TDP1 CPT inconclusive, HT1080 IDH1KD tx 10% and DT40 TDP1 no CPT 13µM*.
CN(Cc1ccccc1)c1ccc(C(CC(N)=O)NC(=O)c2ccccc2)cc1[N+](=O)[O-] (configuration not stated) was read as IL1B secr inh 22, HT1080-NT tox 0%, ELG1 repair inh -28%, DT40 TDP1 CPT 23µM*, HT1080 IDH1KD tx -4% and DT40 TDP1 no CPT 16µM*.
C[n+]1c(-c2ccccc2)cc2c(=Cc3ccccc3)c3ccccc3n21 was read as IL1B secr inh -100*, HT1080-NT tox inconclusive, DT40 TDP1 CPT 0.52µM*, HT1080 IDH1KD tx 16µM* and DT40 TDP1 no CPT 0.52µM*.
For N#Cc1nc(COc2ccc(F)cc2)oc1N1CCCC1 the results were IL1B secr inh -26, HT1080-NT tox 19%, ELG1 repair inh 9%, DT40 TDP1 CPT -1%, HT1080 IDH1KD tx 11% and DT40 TDP1 no CPT -4%.
Screening CCCCNc1c(-c2ccc(OC)c(SC3CCCCC3)c2)nc2ccc(C)cn12 returned IL1B secr inh -59*, HT1080-NT tox inconclusive, ELG1 repair inh inconclusive, DT40 TDP1 CPT 5.8µM*, HT1080 IDH1KD tx inconclusive and DT40 TDP1 no CPT 8.2µM*.
`C[C@@H]1CN([C@H](C)CO)S(=O)(=O)c2ccc(-c3ccc(C#N)cc3)cc2O[C@H]1CN(C)C(=O)Nc1cc(F)ccc1F` gave IL1B secr inh -8, HT1080-NT tox inconclusive, DT40 TDP1 CPT 6.5µM*, HT1080 IDH1KD tx -28% and DT40 TDP1 no CPT 2.3µM*.
`CCOC(=O)N1CCN(CCC(=O)c2ccc(Br)cc2)CC1` gave IL1B secr inh -10, HT1080-NT tox inconclusive, ELG1 repair inh 14%, DT40 TDP1 CPT 2.9µM*, HT1080 IDH1KD tx inconclusive and DT40 TDP1 no CPT 7.3µM*.
`O=C(Nc1nc2c(s1)CCCC2)c1ccc2ncsc2c1` gave IL1B secr inh 0, HT1080-NT tox inconclusive, ELG1 repair inh inconclusive, DT40 TDP1 CPT 16µM*, HT1080 IDH1KD tx -3% and DT40 TDP1 no CPT inconclusive.
Screening COc1ccc2c(=O)c3c(=O)n(Cc4ccco4)c(-c4ccco4)nc3oc2c1 returned IL1B secr inh -21, HT1080-NT tox 15%, ELG1 repair inh -6%, DT40 TDP1 CPT 20µM*, HT1080 IDH1KD tx 0% and DT40 TDP1 no CPT inconclusive.
For CC(C)(C)n1nnnc1C(c1ccccc1F)N1CCN(C2CCCC2)CC1 (configuration not stated) the results were IL1B secr inh -12, HT1080-NT tox -2%, ELG1 repair inh -1%, DT40 TDP1 CPT -6%, HT1080 IDH1KD tx -3% and DT40 TDP1 no CPT -20%.
For O=C(CN1CCN(c2ccc(O)cc2)CC1)Nc1cc(S(=O)(=O)N2CCCCC2)ccc1Cl the results were IL1B secr inh -16, HT1080-NT tox inconclusive, ELG1 repair inh 16µM*, DT40 TDP1 CPT 10µM*, HT1080 IDH1KD tx -17% and DT40 TDP1 no CPT 10µM*.
Screening CCOC(=O)c1c(/N=C/N(C)C)sc(/C=N/Nc2ccccc2)c1-c1ccccc1 returned IL1B secr inh -4, HT1080-NT tox -22%, ELG1 repair inh -10%, DT40 TDP1 CPT inconclusive, HT1080 IDH1KD tx inconclusive and DT40 TDP1 no CPT -22%.
